From the supplement of paper PMC6555819 come the findings set out here.

The assay has as its system VDR:RXRa (NR concentration 270 nM, RXRa partner concentration 90 nM). Description: PBM binding z-score (relative to random genomic background probes); higher = stronger binding; sequences stand for … in GC…GCGATTGACAGCGTAGAATGAAGG
The protocol:
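Protein-binding microarray (Agilent 4x180K custom design, double-stranded 60-nt probes: 5' GC cap, 34-nt variable region, 24-nt constant primer region; full probe sequence given). Purified or IVT nuclear receptor:RXRα heterodimers (3:1 NR:RXRα, mostly 270:90 nM) or homodimers were incubated for 1 h in PBS with 2% milk and no ligand, then detected with Alexa488 antibodies. Fluorescence from o1-orientation probes (~5 replicates averaged) was converted to z-scores against 500 random hg19 background probes. Variable regions are seed direct-repeat (DR0–DR5) sites, all their single-nucleotide variants and half-site ablations.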
AGACAAAGTTCATCTAGGTAACGTAAGATATGCT came in with a PBM binding z-score of 5.16.
The same measure for CCTAGCAGGCCAGGGCCACTCAAGCATTTCGCTT: -1.03; for AGAATGAGGTTATTAAGATCATGGAATTGCGGTC: 3.3; for CTACCAAGGTGAACAAGGTGGTTGATTACTATTC: 1.84.
The same measure for TTAATGAGGTTAAAGATCAGGGAACGTGGCGTCG: 2.4; for CCGAATGGGGCAAGGTTACCATAACGCACAGCCA: 0.34.
The same measure for ACTTGTTGGTCAGCTGAGGTCACACACAATTCGG: 4.61; for ATCTCTAGCTAAAGATAGTTCAGTGAATGCAAAT: 0.182.
With ACTTACGGGTCAACGAGGTTATAGCACGCGTATA, the PBM binding z-score is 7.63.
For AGAACGAGGGCACACTGAGTTGATAGCAGAGTAG the value was 2.15.
For CCAGACAGGTGAGAAGGAAACTCAGCCTCGATTA the value was -0.211; for AGAATGAGGTTAAGGTCAGGGAAACAGAATACAT, 3.82; for ATATGTAGGTTAGTTGGGGTCATTCAGACTAGGC, 6.27.
For TCATATAGGTAATACAGGTGACAGTCGGCATCTA the value was 0.922.
TAGCCTAGGTCATGGGGCCAGTATAGTACGCATC had a PBM binding z-score of 2.69.
The same measure for CCGACTGGGGCACGGTTACCATAACGCACAGCCA: -0.636; for TCTTGTAGATCAACAGGAGGTTACGAAAGATCGA: 0.945; for TCTTGTAGATCAAAGGTTAAGAAAGCCGAAGCCT: 1.37.
Take TCATAGAGGTAAATGCTAGGTGAAAGTCCGATCT: the PBM binding z-score was found to be 0.364.
Regarding AATACAGGGGCACTAGGCCAGAGTAGGTACGAAT, the PBM binding z-score stood at 0.171.
The same measure for TCATATTGGTAATACAGGTGAAAGTCGGCATCTA: 1.12; for CCTATTACTTGACCATAAGGGCAACCGAAGCTCG: 0.976; for TCTTGTAGATCAGCTGGTTAAGAAAGCTGGCCAA: -0.152.
For CCTAGCAGGCCAGGGTGACTCAAGCATTTCGCTT the value was -0.639; for AGTCAAAGATCAGGACGAGGTAACGTAAAGCACG, -0.216; for TATCGGAGGACACGAAAGGTCAGAGCTCGACATC, 3.49.
For CGAACTAGGTCATTGACAGGAAAGTGAATAGTAA the value was 1.73; for AGTCAAAGTTCACTACGTAACGTAAGATTCAGCT, 3.72.
Take TCTCGGAGGACAAGAAGGTCAGAGCTTTCCAGAG: the PBM binding z-score was found to be 1.8.
For CCAGACAGGTGAAAGGTAATTCAGTCTGGTACGC the value was 0.632.
For AATCCAGGGTCACTAGGCCAGAGTAGGTACGAAT the value was 4.31.
The same measure for GCTCGGAGGACAAGGTCAGAGCGTTGTCCGTAGA: 1.67.
On to GCGACTGGGGCATCAGAAGGTTACCATAACTTAA, for which the PBM binding z-score is 0.169.
For ACTAGTTGGTCAGCTGAGGTCACGCACAATTCGG the value was 5.09.
In the case of TGTCAAAGTTCAAAGGTAACGCAAGTATCCACAC, the PBM binding z-score came out at 5.17.
For CAAACTAGGTCAAGAGGTCCAAGTCCGCTTCCCG the value was 4.71; for GATACAGGGTCAAGTCCAGAGTACGCGTATTGAT, 4.66.
On to ATATGTAGGTTAGCTGGGGCCATTCAGACTAGGC, for which the PBM binding z-score came out at 1.97.
The same measure for CTACCAAGGTGTACAAGGTCGTTGATTACTATTC: 2.39.
For CGTCCACGGTCAATGCTAGGTCAGTGAAAGCATT the value was 0.36.
